Active and inactive are the calls of the source.
Experiments:
[1] = biological target: Albumin (Bos taurus) (UniProt P02769); test: bovine serum albumin binders on microarray, profiling panel, artefact control for SMM control protein annotation, biochemical, small-molecule microarray, Alexa647 label, 635/667 nm fluorescence (AID 1118); settings: BSA-A647 binding, fluorescence 635 nm, higher = more signal;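 also: score merges 667 nm emission intensity and signal-to-noise per printed compound spot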
[2] = small-molecule microarray binders of probe aXIP, primary screen, biochemical, NeuroSMM set, 635/667 nm fluorescence (AID 1119); settings: higher = more signal, called active from +8 up or from −8 down;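 also: probe is the protein aXip251-270 applied at 1 µg/mL to compound-printed slides; binding of probe to printed compounds measured as 667 nm fluorescence plus signal to noise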
[3] = small-molecule binders of probe aNOTCH3, primary screen, biochemical, small-molecule microarray, 635/667 nm fluorescence (AID 1120); settings: higher = more signal;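 also: probe is a biotin-tagged antibody raised against NOTCH3 rather than NOTCH3 protein; score merges spot fluorescence near 667 nm with spot signal to noise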
[4] = small-molecule binders of probe aNOTCH2, primary screen, biochemical, small-molecule microarray, 635/667 nm fluorescence (AID 1121); settings: higher = more signal;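 also: score merges feature fluorescence read at 667 nm with its signal to noise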
[5] = biological target: Carbonic anhydrase 2 (Homo sapiens) (UniProt P00918); test: CAII small-molecule binders, profiling panel, biochemical, small-molecule microarray, Alexa647-labelled CAII (AID 1122); settings: CAII-A647 binding fluorescence, higher = more signal
[6] = COS7 lysate on small-molecule microarray, probe aHis, 635 nm (AID 1123); settings: COS7 cell lysate, fluorescence, higher = more signal;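 also: z-score combines 667nm fluorescence intensity with signal-to-noise per printed compound spot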
[7] = compound binding in COS7 lysate, probe aLAP1, primary screen, cell lysate, small-molecule microarray (AID 1124); settings: probe aLAP1, fluorescence, higher = more signal;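 also: lysate comes from COS7 cells expressing LAP1 and is applied at 0.3 µg/mL; score merges spot fluorescence near 667 nm with signal-to-noise over triplicate slides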
[8] = tested on: Sam68 (KHDRBS1); test: Sam68 small-molecule binders, primary screen, biochemical, small-molecule microarray, 635 nm fluorescence (AID 1125); settings: small-molecule microarray binding, higher = more signal;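 also: score merges 667 nm channel intensity with signal to noise over triplicate slides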
[9] = tested on: Chordin-like protein 2 (CHRDL2); test: CHRDL2 small-molecule binders, primary screen, biochemical, small-molecule microarray, 635 nm fluorescence (AID 1126); settings: small-molecule microarray binding, fluorescence 635 nm; higher = more signal;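 also: printed compound slides probed with Chrdl2 protein at 4 µg/mL for 1 h at 4 C; score merges 667 nm emission intensity with signal to noise over three replicate slides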
[10] = biological target: Concanavalin-A (Canavalia ensiformis) (UniProt P02866); test: ConA small-molecule binders, primary screen, artefact control for SMM control protein annotation, biochemical, small-molecule microarray, Alexa647 label, 635 nm (AID 1127); settings: ConA-A647 binding fluorescence, higher = more signal;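 also: z combines 667 nm emission intensity with signal-to-noise across three replicate slides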
Chain of Concanavalin-A (Canavalia ensiformis) (P02866 whole entry, looked up): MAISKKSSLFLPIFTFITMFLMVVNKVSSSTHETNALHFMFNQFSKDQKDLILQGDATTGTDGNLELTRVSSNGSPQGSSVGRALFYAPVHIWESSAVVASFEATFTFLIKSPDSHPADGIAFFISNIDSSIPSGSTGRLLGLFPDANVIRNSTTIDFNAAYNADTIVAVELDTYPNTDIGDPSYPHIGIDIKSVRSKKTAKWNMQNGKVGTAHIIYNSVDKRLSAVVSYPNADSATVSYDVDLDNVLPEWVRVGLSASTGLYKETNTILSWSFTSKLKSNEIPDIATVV

Chain of Albumin (Bos taurus) (P02769 whole entry, looked up): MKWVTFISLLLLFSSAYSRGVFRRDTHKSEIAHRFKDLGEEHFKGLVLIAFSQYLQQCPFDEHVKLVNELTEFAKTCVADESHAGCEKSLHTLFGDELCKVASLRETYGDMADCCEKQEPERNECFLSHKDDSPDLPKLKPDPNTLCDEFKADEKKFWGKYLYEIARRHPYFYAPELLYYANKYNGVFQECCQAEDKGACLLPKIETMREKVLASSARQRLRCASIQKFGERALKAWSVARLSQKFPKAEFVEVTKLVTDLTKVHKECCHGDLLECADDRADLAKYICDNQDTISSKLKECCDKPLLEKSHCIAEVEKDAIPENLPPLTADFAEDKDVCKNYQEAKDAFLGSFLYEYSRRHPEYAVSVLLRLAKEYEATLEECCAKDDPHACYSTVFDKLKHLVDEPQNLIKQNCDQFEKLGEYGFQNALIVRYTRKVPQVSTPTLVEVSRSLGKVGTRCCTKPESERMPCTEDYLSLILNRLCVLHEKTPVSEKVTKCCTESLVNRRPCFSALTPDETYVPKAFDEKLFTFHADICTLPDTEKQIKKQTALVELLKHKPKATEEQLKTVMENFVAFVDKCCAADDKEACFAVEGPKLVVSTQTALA

Row | SMILES | composite z-score [1] | composite Z-score [2] | composite z-score [3] | composite z-score [4] | composite z-score [5] | composite z-score [6] | composite z-score [7] | composite z-score [8] | composite z-score [9] | composite z-score [10]
1 | O=C1O[C@H](c2ccccc2)[C@H](c2ccccc2)N2[C@H]1[C@@H](C(=O)N1CCN(c3ncccn3)CC1)[C@]1(C(=O)Nc3ccc(C#CC4=CCCCC4)cc31)[C@H]2c1ccccc1OCCO | 0.28 | -0.0798 (inactive) | 0.503 | 0.123 | 0.491 | 1.88 | 1.19 | 1.28 | 0.646 | 1.16
2 | [N-]=[N+]=Nc1ccccc1[C@H]1OC(c2ccc(OCCCO)cc2)=N[C@@]1(CCS(=O)(=O)c1ccccc1)C(=O)NCc1ccccc1 | 0.307 | -0.0549 (inactive) | 0.318 | -0.037 | 0.684 | 2.3 | 0.403 | 1.32 | -0.164 | 0.94
3 | COCCCNC(=O)[C@@]1(CCS(=O)(=O)c2ccccc2)N=C(c2ccc(OCCCO)cc2)O[C@H]1c1ccccc1N=[N+]=[N-] | 0.955 | 0.164 (inactive) | 0.307 | -0.0316 | 0.695 | 3.05 | 0.743 | 1.3 | -0.154 | 1.07
4 | COC(=O)[C@H](Cc1ccccc1)N[C@H](/C=C/C1CC1)[C@@H](O)Cc1ccccc1 | -0.115 | 0.448 (inactive) | 0.392 | -0.193 | -0.36 | 0.369 | -0.309 | -0.56 | -0.318 | -0.811
5 | [N-]=[N+]=NCc1ccccc1[C@H]1OC(c2ccc(OCCCO)cc2)=N[C@@]1(Cc1ccccc1)C(=O)N1CCCCC1 | 0.515 | -0.34 (inactive) | 0.234 | -0.133 | 0.591 | 2.32 | 0.284 | 1.29 | -0.237 | 1.08
6 | COCCOC(=O)N1C(=O)[C@@]2(c3cc(C#CC4(O)CCCCCC4)ccc31)[C@H](C(=O)Nc1nc3ccccc3s1)[C@H]1C(=O)O[C@H](c3ccccc3)[C@H](c3ccccc3)N1[C@@H]2c1ccccc1OCCO | 0.306 | -0.129 (inactive) | -0.0647 | -0.162 | 0.598 | 1.73 | 0.233 | 1.3 | -0.0036 | 1.16
7 | C=CC[C@]1(C(N)=O)COC(c2ccc(OCCCO)cc2)=N1 | 0.102 | 0.0767 (inactive) | 0.0831 | -0.104 | 0.903 | 0.148 | -0.136 | -0.133 | 0.0919 | 0.817
8 | CC[C@@H]1C=C(C(=O)O)[C@H](c2cccc3ccccc23)N1S(=O)(=O)c1ccc(C)cc1 | 0.8 | -0.122 (inactive) | 0.0225 | 0.0477 | 0.664 | 1.58 | 0.687 | 1.05 | 0.0837 | 0.774
9 | CCOC(=O)C[C@H]1[C@H](OC(=O)c2ccc(-c3ccccc3)cc2)[C@@H](NC(=O)c2ccccc2)c2cc(OCCCO)ccc2N1C(=O)c1ccc2ccccc2n1 | 0.828 | 0.21 (inactive) | 0.0069 | -0.0811 | 0.287 | 0.96 | 0.547 | 1.18 | -0.8 | 0.627
10 | COCCCNC(=O)[C@@]1(Cc2ccccc2CN=[N+]=[N-])N=C(c2ccc(OCCCO)cc2)O[C@H]1c1ccccc1CN=[N+]=[N-] | 1.02 | 0.585 (inactive) | 0.459 | -0.0438 | 0.594 | 2.58 | 0.574 | 1.29 | -1.13 | 0.972
11 | CC(C)CNC(=O)[C@@]1(Cc2ccccc2I)c2ccccc2C(=O)N(Cc2ccccc2C(F)(F)F)[C@H]1c1ccc(CO)cc1 | 0.212 | 0.117 (inactive) | -0.234 | 0.0344 | 0.417 | 0.959 | 0.393 | 0.432 | -0.731 | -0.0801
12 | NC(=O)[C@@]1(Cc2ccccc2)N=C(c2ccc(OCCCO)cc2)O[C@H]1c1ccccc1 | 0.852 | 0.546 (inactive) | 0.0276 | 0.0247 | 0.721 | 3.05 | 0.593 | 0.572 | -0.643 | 0.737
13 | C#CCN(C/C=C/c1ccccc1)[C@H](CO)c1ccccc1 | -0.287 | -0.014 (inactive) | -0.274 | -0.196 | 0.0571 | -0.128 | -0.0886 | -0.142 | -0.0231 | -0.159
14 | COc1ccc(C(O)C2C=CC3C(=O)N(C)C(=O)C3N2NC(=O)OC(C)(C)C)c2ccccc12 (stereo not given) | 1.02 | -0.128 (inactive) | 0.424 | 0.0315 | 0.745 | 2.98 | 0.404 | 1.3 | -0.345 | 1.11
15 | NC(=O)[C@@H]1[C@H]2C(=O)O[C@H](c3ccccc3)[C@H](c3ccccc3)N2[C@H](c2ccc(OCCO)cc2)[C@@]12C(=O)Nc1ccc(C#CC3=CCCCC3)cc12 | 0.768 | 2.02 (inactive) | -0.0665 | 0.0086 | 0.647 | 0.558 | 0.0971 | 1.32 | 0.463 | 1.09
16 | O=C1C2C=CC(C(O)c3ccc(-c4ccccc4)s3)N(Nc3ccccc3)C2C(=O)N1c1ccccc1 (stereo not given) | 0.931 | -0.375 (inactive) | 0.24 | 0.0554 | 0.591 | 2.82 | 0.103 | 1.31 | 0.0135 | 0.963
17 | O=c1cccc(-c2ccccc2Cl)o1 | 0.18 | 0.0241 (inactive) | -0.177 | -0.199 | -0.0836 | -0.011 | -0.235 | 0.102 | 0.0431 | -0.415

From PubChem BioAssay
